Results on 64 compounds are retold here after PubChem BioAssay AID588453 (National Center for Advancing Translational Sciences (NCATS), 2011).

Several values for one entry are separate records, joined by “and”; a condition that tells them apart may be missing. Equal entries are not always repeated. In all, about 390,000 compounds went through this assay and about 4,000 (1%) were called active. Not shown: some 4% with an inconclusive outcome. The call rests on the fitted dose curve; in most records, active means well fitted inhibition curve with a large enough effect; inconclusive means small, poorly fitted or top-dose-only effect; inactive means no such curve, though single readings can be large or run the other way. The entries come from a sample that favours actives as a whole. Where a call stands in place of a potency, no number is given. The source holds several records for some structures; these can differ, active in one and inactive in another.
Potency means the concentration at half of the fitted maximal effect.

Thioredoxin reductase 1, cytoplasmic (Rattus norvegicus), sequence (O89049 whole entry, looked up): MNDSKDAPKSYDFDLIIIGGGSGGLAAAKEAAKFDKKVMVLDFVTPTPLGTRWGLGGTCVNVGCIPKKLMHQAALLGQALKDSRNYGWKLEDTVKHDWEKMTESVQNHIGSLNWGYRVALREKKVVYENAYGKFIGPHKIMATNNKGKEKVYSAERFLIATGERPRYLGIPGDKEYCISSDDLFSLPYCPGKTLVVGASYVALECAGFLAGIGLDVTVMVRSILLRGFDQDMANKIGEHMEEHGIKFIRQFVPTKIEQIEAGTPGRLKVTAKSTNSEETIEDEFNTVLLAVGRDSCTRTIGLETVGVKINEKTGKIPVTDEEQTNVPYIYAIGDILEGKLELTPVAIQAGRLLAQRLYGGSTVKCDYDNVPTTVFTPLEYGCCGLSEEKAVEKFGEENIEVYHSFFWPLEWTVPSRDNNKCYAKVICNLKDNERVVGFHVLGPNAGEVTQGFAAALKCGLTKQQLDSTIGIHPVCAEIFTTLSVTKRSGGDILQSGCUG

For this assay, the target named is Thioredoxin reductase 1, cytoplasmic (Rattus norvegicus) (UniProt O89049). The assay can be described thus: qHTS Assay for Inhibitors of Mammalian Selenoprotein Thioredoxin Reductase 1 (TrxR1): qHTS. Further: nearly all actives have a fitted effect of over 65% in size. The following applies: recombinant rTrxR1, NADPH fluorescence consumption, selenite substrate; series mostly up to 114 µM. In short, it runs like this:
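Rat TrxR1 (90 nM in the dispensed reagent) was pre-reduced with 400 uM NADPH for 5 min at room temperature, then incubated with compound for 15 min. After 400 uM selenite was added, NADPH fluorescence (Ex 340/Em 450 nm) was followed for 8 min.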
A general note: In qHTS, concentration-response curves come from the screen itself.
Consider `CCOC(=O)C1CCN(c2csc3ccc(C)cc3c2=O)CC1`, for which the Potency entry was “inactive”.

In the case of `O=C(NC(=S)NC1CCSC1=O)c1ccccc1F` (centres undefined), the Potency entry is “inactive”.

For the compound `O=C(COc1ccccc1C(=O)Nc1ccccc1)Nc1cccc(F)c1`, the Potency result is “inactive”.

As for `CC(C)(C)c1ccc(S(=O)(=O)Nc2ccc(O)c(Sc3nc4ccccc4s3)c2)cc1`, the Potency entry is “inactive”.

On to `CCc1cc2c(cc3c(=O)n(CC(=O)NCCc4ccc(OC)c(OC)c4)ncn32)s1`, for which the Potency entry was “inactive”.

Turning to `O=C(Nc1ccccc1Cl)/C(Cl)=C(\Cl)S(=O)c1ccccc1` (centres undefined), the Potency was 0.398 µM (active).

Take `O=C1c2ccccc2C(=O)N1c1ccc(S(=O)(=O)N2CCOCC2)c2ccccc12`: the Potency entry was “inactive”.

As to `CC1CN(c2cc(=O)n(Cc3ccc(F)cc3)c(=O)[nH]2)CC(C)O1` (centres undefined), the Potency is 10 µM (active).

As to `C[N+]1(CC(=O)c2cccs2)CCOCC1`, the Potency result is “inactive”.

As to `COc1ccc(OC)c(NC(=O)CSc2nc3ccccc3nc2N2CCCCC2)c1`, the Potency result is “inactive”.

In the case of `Clc1cccc(-c2nc3nc4ccccc4nc3n2Cc2ccco2)c1`, the Potency is 7.94 µM (active).

As to `CCCS(=O)(=O)c1ncc(Cl)c(C(=O)Nc2scc(-c3ccccc3)c2C(=O)OCC)n1`, the Potency was 4.47 µM (active).

With `CCn1c(CNc2ccc(OC)cc2)nnc1SCC(=O)c1ccc(OC)cc1`, the Potency result is “inactive”.

As for `Oc1c(C=Nc2cccc3nsnc23)ccc2ccccc12`, the Potency was 39.8 µM (active).

For `Cc1ccc(C)c(OCC(=O)Nc2sc3c(c2C#N)CCCC3)c1C`, the Potency result is “inactive”.

Regarding `COc1ccccc1/C=C/C(=O)NC(=S)N1CCOCC1`, the Potency entry is “inactive”.

Take `O=C(Nc1ccc(Br)cc1)c1ccc(Br)c(S(=O)(=O)NCc2ccccc2)c1`: the Potency entry is “inactive”.

With `O=C(O)/C(=C/c1c(C(=O)O)[nH]c2cc(Cl)cc(Cl)c12)c1ccccc1`, the Potency result was “inactive”.

For `O=C(COc1ccccc1Cl)Nc1ccc2nc(SCC(=O)N3CCCC3)sc2c1`, the Potency entry was “inactive”.

Regarding `COC(=O)C1=C(C)N(C)C(C)=C(C(=O)OC)C1c1cccc(Br)c1`, the Potency entry was “inactive”.

For the compound `CN(Cc1ccco1)S(=O)(=O)c1nnc(NC(=O)c2ccccc2)s1`, the Potency entry is “inactive and 17.8 µM (active)”.

Take `O=C(NCCCN1CCOCC1)c1ccccc1NS(=O)(=O)c1ccc(F)cc1`: the Potency entry is “inactive”.

Turning to `Cc1ccc(C)c(N2CCN(Cc3nnc(-c4ccccc4)o3)CC2)c1`, the Potency result is “inactive”.

For the compound `CCc1ccccc1N1C(=O)C2C3CC(=O)C(c4ccccc43)C2C1=O` (centres undefined), the Potency entry is “inactive”.

With `COc1cccc(C(=O)CC(=O)C(=O)Nc2ccc([N+](=O)[O-])cc2C)c1`, the Potency entry was “inactive”.

Take `COc1ccc(OCCn2cc(C(=O)C3CCCCC3)c3ccccc32)cc1`: the Potency entry was “inactive”.

Take `O=C(NNC1CC(=O)N(c2cccc(Cl)c2)C1=O)c1cccnc1` (centres undefined): the Potency result was “inactive”.

Turning to `O=C(C1CCC(Cn2c(=O)c3sccc3n(Cc3ccccc3F)c2=O)CC1)N1CCCCC1` (centres undefined), the Potency result is “inactive”.

Take `N#C/C=C(/c1ccc(F)cc1)N1CCOCC1`: the Potency entry is “inactive”.

On to `NC1CCN(O)C1=O` (centres undefined), for which the Potency entry is “inactive”.

Consider `O=C(/C=C/Sc1ncn[nH]1)c1ccc(Cl)cc1`, for which the Potency was 0.447 µM (active).

For `Cc1cccc(Oc2c([N+](=O)[O-])c(=O)n(C)c3ccccc23)c1`, the Potency is 3.16 µM (active).

`COc1cccc(C(=O)NC(=O)Nc2ccc(-c3cc(C(F)(F)F)nn3-c3ccccc3)cc2)c1`: the Potency result was “inactive”.

Consider `Cc1cccc(C(=O)Nc2ccc(S(=O)(=O)N3CCCCC3c3cccnc3)cc2)c1` (centres undefined), for which the Potency result is “inactive”.

Take `Cc1ccc(NC(=O)C(=O)NCC(c2cccnc2)N2CCOCC2)cc1` (centres undefined): the Potency result is “inactive”.

Consider `Cc1cc(C)c2c(n1)nn1c(-n3ccnc3)cc(C)nc21`, for which the Potency was 8.91 µM (active).

For `Cc1ccc(SCC(CC(C)C)N2CCN(CCc3ccccc3)CCC2=O)cc1` (centres undefined), the Potency result was “inactive”.

For `Cc1cccc(NC(=O)Cn2cc(S(=O)(=O)Cc3ccccc3Cl)c3ccccc32)c1`, the Potency result is “inactive”.

For the compound `O=C1[C@@H]2C(c3cccnc3)=NO[C@@H]2C(=O)N1c1ccc(Cl)cc1Cl`, the Potency is 70.8 µM (active).

Take `COc1ccc(CCN2C(=O)CC(N3CCC(C(N)=O)CC3)C2=O)cc1OC` (centres undefined): the Potency was 22.4 µM (active).

Take `COc1ccc(N2C(=O)/C(=C\c3ccco3)N=C2SCC(N)=O)cc1Cl`: the Potency entry is “inactive”.

For `Cc1ccccc1C(=O)Nc1sc2c(c1C(=O)N1CCC(C)CC1)CCCC2`, the Potency result was “inactive”.

As for `O=C(Cn1cc(SCc2cccc(Cl)c2)c2ccccc21)N1CCCCC1`, the Potency result is “inactive”.

`COc1cccc(C2CC(c3ccccc3)=NN2S(=O)(=O)c2ccccc2)c1OC` (centres undefined): the Potency entry was “inactive”.

`Cc1noc(/C=C/N(C)C)c1S(=O)(=O)N1CCCC(C(=O)Nc2cccc(F)c2)C1` (centres undefined): the Potency entry was “inactive”.

For the compound `COc1ccc(Cc2nnc(SCC(=O)c3cccc([N+](=O)[O-])c3)n2C)cc1`, the Potency was 79.4 µM (active).

For `Cc1cccc(-n2ccnc2SCC(=O)Nc2cccc3ccccc23)c1C`, the Potency entry is “inactive”.

Regarding `Cc1cccc(NC(=O)C2CCCN2S(=O)(=O)c2cccc3nsnc23)c1C` (centres undefined), the Potency entry was “inactive”.

In the case of `CCc1ccccc1NS(=O)(=O)c1ccc2nc(-c3ccccc3)[nH]c2c1`, the Potency result was “inactive”.

With `CCn1cc(CN2CCC(n3nccc3NC(=O)CCCc3ccccc3)CC2)c(C)n1`, the Potency result was “inactive”.

With `CCOC(=O)c1nnn(CC(=O)NC(=O)Nc2ccccc2F)c1C(=O)OCC`, the Potency entry was “inactive”.

Regarding `COC(=O)c1cc(NC(=O)CCc2c(C)nc3c4c(C)cc(C)nc4nn3c2C)cc(C(=O)OC)c1`, the Potency entry is “inactive”.

Take `C[C@@H]1NC(=O)c2cc([N+](=O)[O-])cc(F)c2NCCC[C@@H](C(N)=O)NC(=O)[C@H](CC(N)=O)NC1=O`: the Potency entry was “inactive”.

With `Cc1ccc2ncc(C(=O)Nc3ccc(OC(F)(F)F)cc3)c(=O)n2c1`, the Potency entry was “inactive”.

For `C=CCn1c(=S)[nH]c2scc(-c3ccco3)c2c1=O`, the Potency is 39.8 µM (active).

As for `CCOc1cccc2c1N[C@@H](c1ccc(C(=O)O)cc1)[C@H]1CC=C[C@@H]21`, the Potency is 11.2 µM (active).

Consider `O=C(CSc1nnc(CNC(=O)c2ccccc2)n1-c1ccc(F)cc1)Nc1ccccc1F`, for which the Potency result is “inactive”.

As to `COc1cccc(Cn2c(SCc3ccc(C(=O)N4CCCCC4)cc3)nc3ccncc32)c1`, the Potency result is “inactive”.

With `Cc1nn2c3cc(N4CCOCC4)ccc3nc2c2ccccc12`, the Potency entry was “inactive”.

`Cc1ccccc1CN1C[C@@H]2C[C@@H](c3ccc4nsnc4c3)N3CCC[C@@]23C1=O`: the Potency result is “inactive”.

`CN(C)c1cccc(C(=O)Nc2nc3ccc(S(=O)(=O)NC(C)(C)C)cc3s2)c1`: the Potency result is “inactive”.

For the compound `COc1ccc(NC(=O)CSc2nc3ccccc3[nH]2)cc1`, the Potency result was “inactive”.

Take `Cc1ccccc1-n1nc(C)c2cc(C(=O)NC3CC3)sc21`: the Potency entry was “inactive”.

On to `Cc1cc(NC(=O)CSc2nc(=O)cc(N)n2-c2ccc(F)cc2)no1`, for which the Potency result was “inactive”.
